These results are taken from PubChem BioAssay (NCATS).

Where “and” joins values, the source holds several entries; their conditions need not be identical. Equal values may be shown once. Inconclusive results are not listed. Calls of active or inactive are those of the source. Unless noted, calls come from the whole dose curve; as a rule, active = well fitted cell-killing curve with a large enough effect; inconclusive = small, poorly fitted or top-dose-only effect; inactive = flat fitted curve, though single readings scatter.

Assay [1] can be described thus: Cell Viability - LYMP2-006 (AID 978).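 Note: series mostly up to about 92 µM; cells exposed to compound for 24 hours; % is set by controls: 0 for no effect and ±100 for the full control effect; nearly all actives have a fitted effect of over 60% in size.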 The method, boiled down:
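In this cytotoxicity screen, the human lymphoblastoid line grew in complete medium with test compounds for 24 hr at 37 C. Cellular ATP served as the viability signal.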

Assay [2] can be described thus: Cell Viability - LYMP2-007 (AID 979).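 Note: cells exposed to compound for 24 h before reading; 0% = DMSO only and the negative end = 92 µM tetraoctylammonium bromide; nearly all actives have a fitted effect of over 60% in size.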 In short, it runs like this:
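Cells are seeded at 2500 per well and rested 5 hr. Compounds are then added over a concentration series for 24 hr at 37 C. CellTiter-Glo is added for 30 min at room temperature before luminescence reading.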

Assay [3] is described as follows: Cell Viability - LYMP2-008 (AID 980).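 Note: cells exposed to compound for 24 h at 37 °C; % is set by controls: 0 for no effect and ±100 for the full control effect; nearly all actives have a fitted effect of over 60% in size.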 The method, boiled down: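 Cells seeded at 2500/well and rested 5 hr at 37 C; compounds added over a concentration range and incubated 24 hr at 37 C; CellTiter-Glo added, 30 min at room temperature; luminescence read and AC50 fitted with Hill model.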
Assay [4] can be described thus: Cell Viability - LYMP2-010 (AID 981).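 Note: cells exposed to compound for 24 hours at 37 °C; % is set by controls: 0 for no effect and ±100 for the full control effect; nearly all actives have a fitted effect of over 55% in size.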 The method, boiled down: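 Steps: seed 2500 LYMP2-010 cells per well; incubate 5 hr at 37 C; add compound; incubate 24 hr at 37 C; add CellTiter-Glo, wait 30 min at room temperature; read luminescence. Concentration-response fitted to Hill equation for AC50.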
A short description of assay [5]: Cell Viability - LYMP2-012 (AID 982).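 Note: cellular ATP by luciferase luminescence where a drop means cytotoxicity; cells exposed to compound for one day before reading; 0% = DMSO only and full loss = 92 µM tetraoctylammonium bromide; nearly all actives have a fitted effect of over 55% in size.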
Assay [6] can be described thus: Cell Viability - LYMP2-014 (AID 983).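 Note: series mostly up to about 92 µM; cells exposed to compound for 24 h at 37 °C; plate controls were DMSO only for no effect and 92 µM tetraoctylammonium bromide for full effect; nearly all actives have a fitted effect of over 50% in size.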 In short, it runs like this: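 Cells are plated at 2500/well and left 5 hr at 37 C. Compounds are added across a concentration range and incubated 24 hr at 37 C in complete medium. CellTiter-Glo is added, and luminescence is read after 30 min at room temperature.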
A short description of assay [7]: Cell Viability - LYMP2-016 (AID 984).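 Note: cells exposed to compound for 24 hours at 37 °C; % is set by controls: 0 for no effect and ±100 for the full control effect; nearly all actives have a fitted effect of over 55% in size.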 In short, it runs like this: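 Concentration-dependent ATP depletion measured in LYMP2-016 lymphoblastoid cells, 24 h, 37 C; luciferase-based luminescent detection; Hill-equation AC50.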
A short description of assay [8]: Cell Viability - LYMP2-018 (AID 985).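 Note: compound exposure lasted 24 hr at 37 °C; plate controls were DMSO only for no effect and tetraoctylammonium bromide at 92 µM for full effect; nearly all actives have a fitted effect of over 50% in size.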 The method, boiled down:
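Seed 2500 lymphoblastoid cells per well, incubate 5 hr at 37 C, add compound and incubate 24 hr at 37 C, add CellTiter-Glo, wait 30 min at room temperature, then read luminescence.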

Assay [9] is described as follows: Cell Viability - LYMP2-020 (AID 986).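 Note: series mostly up to about 92 µM; cells exposed to compound for 24 h at 37 °C; plate controls were DMSO only for no effect and tetraoctylammonium bromide at 92 µM for full effect; nearly all actives have a fitted effect of over 55% in size.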 In short, it runs like this:
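Seed 2500 cells per well and incubate 5 hr at 37 C. Add compounds at a concentration series and incubate 24 hr at 37 C. Add CellTiter-Glo, wait 30 min at RT, read luminescence, and fit a Hill curve for AC50.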

The nature of assay [10]: Cell Viability - LYMP2-022 (AID 987). The method, boiled down: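 Cells were seeded at 2500 per well, rested 5 hr at 37 C, and treated with titrated compounds for 24 hr at 37 C. Cellular ATP was then quantified by luciferase luminescence, and AC50 values were derived from Hill-modelled concentration-response curves.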
The nature of assay [11]: Cell Viability - LYMP2-024 (AID 988).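 Note: plate controls were DMSO only for no effect and 92 µM tetraoctylammonium bromide for full effect; nearly all actives have a fitted effect of over 60% in size.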 The method, boiled down:
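qHTS cytotoxicity, human lymphoblastoid line, complete medium; 24 h cpd treatment, 37 C; CellTiter-Glo ATP luminescence readout; tetraoctylammonium bromide positive control; AC50 via Hill fit.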

Assay [12] is described as follows: Cell Viability - LYMP2-026 (AID 989).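 Note: cells exposed to compound for 24 h at 37 °C; % is set by controls: 0 for no effect and ±100 for the full control effect; nearly all actives have a fitted effect of over 50% in size.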 In short, it runs like this:
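Cells are seeded at 2500 per well and held 5 hr at 37 C. Compounds are added in concentration series for 24 hr, then CellTiter-Glo reagent is applied and luminescence read.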

The nature of assay [13]: Cell Viability - LYMP1-002 - Assay at 24 hr (AID 993). Note: % is set by controls: 0 for no effect and ±100 for the full control effect. In short, it runs like this: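 Acute toxicity is measured as concentration-dependent loss of cellular ATP in a human lymphoblastoid line (Coriell LYMP1-002) after 24 h treatment in complete medium. ATP is quantified by luciferase luminescence and AC50 derived by Hill modelling.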
The nature of assay [14]: Cell Viability - LYMP1-002 - Assay at 40 hr (AID 994). In short, it runs like this:
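Cells are plated at 2500 per well and rested 5 hr at 37 C. Compounds are added and incubated 40 hr at 37 C. CellTiter-Glo reagent is added for 30 min at room temperature before luminescence is read.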

In assay [15] the target is Estrogen receptor (Homo sapiens) (UniProt P03372). As to the kind of experiment: qHTS assay for small molecule antagonists of estrogen receptor alpha signaling (AID 588513; active = well fitted curve in the direction sought with a large enough effect in the signal ratio, with a control signal flat, not every such curve was filed as active; the % refers to the signal ratio; note: % is set by controls: 0 for no effect and ±100 for the full control effect). The method, boiled down:
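Antagonist-mode qHTS in ER-alpha-UAS-bla HEK 293 cells: compound titration, 0.5nM estradiol for 18 h, CCF4 fluorescence, Hill-derived IC50.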
(In general: Quantitative high-throughput screening tests each substance at several concentrations.)

Assay [16] has the same target. As to the kind of experiment: qHTS assay for small molecule agonists of estrogen receptor alpha signaling (AID 588514; calls by dose curve;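 note: 0% = vehicle only and 100% = reference agonist; nearly all actives have a fitted effect of over 70% in size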). The method, boiled down:
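Efficacy is expressed against 20 nM 17-beta-estradiol (100%) and DMSO basal (0%); EC50 from Hill equation. Assay: beta-lactamase reporter in ER-alpha-UAS-bla HEK 293 cells, 18 h compound incubation, CCF4 detection.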

Assay [17] has as its target Bile acid receptor (Homo sapiens) (UniProt Q96RI1). As to the kind of experiment: qHTS assay for small molecule antagonists of farnesoid X receptor signaling (AID 588526; calls by dose curve; note: % is set by controls: 0 for no effect and ±100 for the full control effect). In short, it runs like this: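 Antagonist mode: titrated compounds tested against chenodeoxycholic acid stimulation (normalized to 50 uM CDCA and DMSO) in GeneBLAzer HEK293T cells for 16 h. Beta-lactamase read by CCF4 fluorescence; IC50 from Hill fits.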

Assay [18] shares this target. As to the kind of experiment: qHTS assay for small molecule agonists of farnesoid X receptor signaling (AID 588527; calls by dose curve;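 note: series mostly up to about 77 µM; 0% = vehicle basal and 100% = reference agonist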). Conditions: HEK293T FXR-UAS-bla, beta-lactamase ratio, 16 h; stronger effect = higher value. In short, it runs like this: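 FXR-UAS-bla HEK293T, 10% dialyzed FBS; cpds up to 92 uM titration, 16 h 37 C; CCF4 dye 2 h RT; fluorescence. Normalized to chenodeoxycholic acid 100 uM (100%) and DMSO (0%); Hill fit gives EC50, efficacy.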

In assay [19] the target is Peroxisome proliferator-activated receptor delta (Homo sapiens) (UniProt Q03181). As to the kind of experiment: qHTS assay for small molecule agonists of peroxisome proliferator-activated receptor delta signaling (AID 588534; calls by dose curve;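 note: 0% = DMSO basal wells and 100% = positive control agonist at 10 µM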). In short, it runs like this: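 Agonist-mode qHTS; reporter cells, 5 hrs 37 C pre-incubation; compound titration, 18 hrs 37 C; CCF4 dye, 2 hrs RT; fluorescence read. EC50/efficacy via Hill fit.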

Assay [20] is described as follows: qHTS assay for small molecule antagonists of peroxisome proliferator-activated receptor delta signaling (AID 588535; active = well fitted inhibition curve with a large enough effect in the signal ratio, with a control signal flat, not every such curve was filed as active; the % refers to the signal ratio;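 for max response: cells co-treated with a PPAR-delta agonist as stimulator during compound exposure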). The conditions noted are these: HEK293T PPARd-UAS-bla, beta-lactamase FRET ratio, 18 h; 460 nm channel. In short, it runs like this:
(§1)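 Fluorescence from CCF4-loaded GeneBLAzer PPAR-delta-UAS-bla HEK293T cells (2 hrs RT loading) quantified reporter inhibition after an 18 hr, 37 C compound exposure across a titration.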

For assay [21], the target named is Peroxisome proliferator-activated receptor delta (Homo sapiens) (UniProt Q03181). The assay is described as above. In short, it runs like this: as §1
For assay [22], the target named is Peroxisome proliferator-activated receptor gamma (Homo sapiens) (UniProt P37231). As to the kind of experiment: qHTS assay for small molecule agonists of peroxisome proliferator-activated receptor gamma signaling (AID 588536; active = well fitted curve in the direction sought with a large enough effect in the signal ratio, with a control signal flat, not every such curve was filed as active; the % refers to the signal ratio;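 note: 0% = DMSO basal wells and 100% = rosiglitazone at 2 µM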). In short, it runs like this:
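Compound treatment: 16 h, 37 C, HEK293 GeneBLAzer cells. Detection: CCF4, 2 h RT. Values: Hill-fit EC50, efficacy as % of 2 uM rosiglitazone.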

The nature of assay [23]: qHTS assay for small molecule agonists of retinoid X receptor alpha signaling (AID 588544; calls by dose curve;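 for activation: 0% = DMSO basal wells and 100% = reference agonist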). Conditions: HEK293T RXRa-UAS-bla, beta-lactamase reporter, 18 h; 530 nm emission.
Assay [24] concerns the target Retinoic acid receptor RXR-alpha (Homo sapiens) (UniProt P19793). The description is as above.

Chain of Bile acid receptor (Homo sapiens) (Q96RI1 whole entry, looked up): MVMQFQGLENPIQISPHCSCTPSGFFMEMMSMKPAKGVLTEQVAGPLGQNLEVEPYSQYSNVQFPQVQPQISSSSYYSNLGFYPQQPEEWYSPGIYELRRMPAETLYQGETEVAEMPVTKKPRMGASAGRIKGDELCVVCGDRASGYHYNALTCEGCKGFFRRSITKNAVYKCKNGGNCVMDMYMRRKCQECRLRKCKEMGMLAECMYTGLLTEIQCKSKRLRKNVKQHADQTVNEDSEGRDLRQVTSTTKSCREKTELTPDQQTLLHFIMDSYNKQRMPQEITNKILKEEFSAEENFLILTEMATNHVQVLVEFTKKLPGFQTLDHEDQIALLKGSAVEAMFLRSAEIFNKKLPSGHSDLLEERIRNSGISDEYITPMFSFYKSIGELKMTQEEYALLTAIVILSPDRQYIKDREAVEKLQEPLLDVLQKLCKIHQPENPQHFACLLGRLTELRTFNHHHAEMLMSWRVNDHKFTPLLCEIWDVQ
Chain of Peroxisome proliferator-activated receptor delta (Homo sapiens) (Q03181 whole entry, looked up): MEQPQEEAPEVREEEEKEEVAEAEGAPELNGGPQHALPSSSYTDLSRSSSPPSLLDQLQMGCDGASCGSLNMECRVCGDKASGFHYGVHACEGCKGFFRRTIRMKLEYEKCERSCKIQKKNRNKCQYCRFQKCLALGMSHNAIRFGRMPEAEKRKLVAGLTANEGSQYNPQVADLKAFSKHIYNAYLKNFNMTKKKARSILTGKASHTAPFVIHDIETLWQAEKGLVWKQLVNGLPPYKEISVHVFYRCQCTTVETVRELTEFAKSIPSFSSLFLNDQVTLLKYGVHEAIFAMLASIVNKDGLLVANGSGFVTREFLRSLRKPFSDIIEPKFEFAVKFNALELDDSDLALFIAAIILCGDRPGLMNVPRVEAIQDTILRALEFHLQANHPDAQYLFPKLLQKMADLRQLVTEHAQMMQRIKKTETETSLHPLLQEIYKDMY
Chain of Estrogen receptor (Homo sapiens) (P03372 whole entry, looked up): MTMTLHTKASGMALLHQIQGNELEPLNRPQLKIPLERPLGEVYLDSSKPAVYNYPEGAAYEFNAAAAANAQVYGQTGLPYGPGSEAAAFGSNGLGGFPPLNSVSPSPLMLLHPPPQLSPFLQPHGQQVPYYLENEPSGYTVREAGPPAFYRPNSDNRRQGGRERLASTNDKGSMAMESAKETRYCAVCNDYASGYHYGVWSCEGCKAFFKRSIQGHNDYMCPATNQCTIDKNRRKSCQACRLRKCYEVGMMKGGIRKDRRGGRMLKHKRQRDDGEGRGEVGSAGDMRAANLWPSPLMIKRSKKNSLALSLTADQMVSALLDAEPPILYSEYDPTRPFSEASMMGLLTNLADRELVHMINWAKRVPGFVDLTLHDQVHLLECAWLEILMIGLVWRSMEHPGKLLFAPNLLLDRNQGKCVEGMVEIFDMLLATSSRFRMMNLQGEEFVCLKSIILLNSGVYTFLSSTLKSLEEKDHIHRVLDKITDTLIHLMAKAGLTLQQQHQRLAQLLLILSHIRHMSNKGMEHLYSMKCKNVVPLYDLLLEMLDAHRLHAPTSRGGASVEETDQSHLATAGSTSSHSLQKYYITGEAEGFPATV
Chain of Peroxisome proliferator-activated receptor gamma (Homo sapiens) (P37231 whole entry, looked up): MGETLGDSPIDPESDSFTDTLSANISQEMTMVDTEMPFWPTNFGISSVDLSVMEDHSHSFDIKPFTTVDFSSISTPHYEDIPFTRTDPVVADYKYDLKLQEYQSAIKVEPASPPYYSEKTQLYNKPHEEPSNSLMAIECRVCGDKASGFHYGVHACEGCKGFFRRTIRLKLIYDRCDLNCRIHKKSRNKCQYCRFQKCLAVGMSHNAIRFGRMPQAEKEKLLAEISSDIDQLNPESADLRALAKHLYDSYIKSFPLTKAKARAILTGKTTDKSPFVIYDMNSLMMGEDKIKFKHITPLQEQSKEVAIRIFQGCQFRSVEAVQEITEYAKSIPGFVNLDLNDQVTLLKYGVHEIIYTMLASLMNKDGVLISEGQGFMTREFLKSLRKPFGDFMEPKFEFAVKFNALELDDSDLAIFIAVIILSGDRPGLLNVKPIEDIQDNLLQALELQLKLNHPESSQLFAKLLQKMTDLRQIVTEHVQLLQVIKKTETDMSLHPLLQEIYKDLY
Chain of Retinoic acid receptor RXR-alpha (Homo sapiens) (P19793 whole entry, looked up): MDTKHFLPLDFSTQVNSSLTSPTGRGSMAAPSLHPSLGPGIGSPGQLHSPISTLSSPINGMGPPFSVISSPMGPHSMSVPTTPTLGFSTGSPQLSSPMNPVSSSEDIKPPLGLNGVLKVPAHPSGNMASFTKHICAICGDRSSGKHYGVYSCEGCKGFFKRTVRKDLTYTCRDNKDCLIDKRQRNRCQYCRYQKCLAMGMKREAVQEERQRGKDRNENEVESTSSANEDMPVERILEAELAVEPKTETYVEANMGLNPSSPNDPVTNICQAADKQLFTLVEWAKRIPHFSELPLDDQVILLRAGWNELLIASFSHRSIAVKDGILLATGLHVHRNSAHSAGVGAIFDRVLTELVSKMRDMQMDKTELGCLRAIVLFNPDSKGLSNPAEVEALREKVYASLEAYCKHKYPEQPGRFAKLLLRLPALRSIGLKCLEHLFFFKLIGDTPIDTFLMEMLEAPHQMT

Turning to `CCCOC(=O)c1ccccc1C(=O)OCCC`, the Potency entry in [1], in assay [2], in [3], in assay [4], in assay [5] and in assay [6] was “inactive” each time. Also, the Potency result in assay [7], in assay [8], in [9], in [10], in assay [11] and in [12] was “inactive” each time. Moreover, the Potency result in [13], in assay [14], in [15], in [16], in [21] and in assay [24] was “inactive” in each case. The compound was classed as inactive in assay [17], in assay [19] and in assay [22]. The activation in assay [18] was -0.825% (inactive) and -0.41% (inactive). Besides, the max response in assay [20] was 2.17%; in [23], 8.06% and -8.01%.
